# High-throughput results (PubChem)
# Hits are enriched below; roughly 27% of the tested compounds scored in any of these assays.
# CYP2C9 inh: blockers of cytochrome P450 2C9 activity – biochemical, luminescence, ADME assay, primary screen | P11712 | CYP2C9 Supersomes, luciferin-H conversion | inhibition, % at 5 µM | hit rate 20% among 96,000 | AID 777, 2007;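 active = blocking of liver enzyme CYP2C9 beyond about 50% at 5 µM, limit read from the data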
# Target sequence (P11712 whole entry, looked up): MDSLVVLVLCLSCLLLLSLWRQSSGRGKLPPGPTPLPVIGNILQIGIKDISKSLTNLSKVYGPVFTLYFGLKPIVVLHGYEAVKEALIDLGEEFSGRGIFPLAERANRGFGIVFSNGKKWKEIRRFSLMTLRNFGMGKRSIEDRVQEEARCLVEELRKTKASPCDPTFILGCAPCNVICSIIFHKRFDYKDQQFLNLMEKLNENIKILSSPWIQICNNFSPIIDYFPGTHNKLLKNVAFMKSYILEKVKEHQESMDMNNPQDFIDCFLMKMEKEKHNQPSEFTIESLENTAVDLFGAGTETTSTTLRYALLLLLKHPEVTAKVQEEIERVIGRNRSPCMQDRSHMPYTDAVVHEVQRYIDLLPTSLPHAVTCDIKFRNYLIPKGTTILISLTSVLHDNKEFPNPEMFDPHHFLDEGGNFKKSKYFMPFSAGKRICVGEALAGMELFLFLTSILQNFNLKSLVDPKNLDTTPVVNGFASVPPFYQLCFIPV
# CYP2C19 activ: human CYP2C19 activators, primary screen, biochemical, luminescence; 96,000 tested, under 10 active; AID 1025, 2008; Cytochrome P450 2C19 (Homo sapiens), P33261; recombinant CYP2C19, luciferin-H EGE luminescence; hits give high values; 0 = fully inhibited enzyme, 1 = untreated enzyme; activation factor at 5 µM;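 active = activation factor of at least 2 at 5 µM in the primary screen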
# CYP2C19 inhib: blockers of cytochrome P450 2C19 activity – biochemical, luminescence, ADME assay, primary screen; CYP2C19 Supersomes, luciferin-H EGE luminescence, 30 min; inhibition, % at 5 µM; hit rate 21% among 96,000; AID 778, 2007;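 active = CYP2C19 inhibition above a set limit at 5 µM in the primary screen, cut at about 50% in these data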
# CYP2C9 activ: human CYP2C9 activators, primary screen, biochemical, luminescence | Cytochrome P450 2C9 (Homo sapiens), P11712 | recombinant CYP2C9, luciferin-H conversion; hits give high values; factor 1 = untreated enzyme, 0 = blocked | activation factor at 5 µM | hit rate 1.4% among 96,000;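 active = activation factor of 2 or more for CYP2C9 at a 5 µM dose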
# Cav32 inh: Cav3.2 calcium influx blockers – cell-based, Fluo-4 calcium fluorescence, FDSS, MLSMR library, primary screen; Voltage-dependent T-type calcium channel subunit alpha-1H (Homo sapiens), O95180; Cav3.2-expressing cells; hits give low values; B-score at 10 µM; hit rate 4% among 100,000; AID 449739, 2010;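 active = single-dose well whose peak fluorescence ratio is a statistical outlier from its plate by either plate-standardised score or position-corrected B-score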
# A number is an active result; 0 = inactive; - = not tested or not shown.
SMILES,CYP2C9 inh,CYP2C19 activ,CYP2C19 inhib,CYP2C9 activ,Cav32 inh
Cc1nnc(NC(=O)CSc2nnc(Cc3ccccc3)n2-c2ccccc2)s1,0,0,0,0,0
Clc1ccc(OCc2nnc(-c3ccccc3Br)o2)cc1,0,0,96,0,0
CCN1C(=O)c2c(C)nc3ccccc3c2C1=O,0,0,58,0,0
S=C1NCCOCCOCCOCCNC(=S)NCCOCCOCCOCCN1,-,-,-,-,0
Cc1ccccc1OCC(=O)Nc1cccc(NC(=O)c2ccco2)c1,0,0,71.8,0,0
CCN(CC)S(=O)(=O)c1ccc(-c2ccc(S(=O)(=O)N(CC)CC)cc2)cc1,0,0,0,0,0
CCCCOCCCNC(=O)c1ccc(OC)cc1,0,0,58,0,0
Cc1ccccc1CN1C(=O)Nc2ccccc2C(=O)N1C(C)(C)C,0,0,0,0,0
C/C=C/c1ccccc1OCc1ccc(C(=O)OC)o1,0,0,0,0,0
CCOC(=O)/C(=N\Nc1cccc(C(F)(F)F)c1)N(CCOC)CCOC,89,0,99,0,0
COc1ccc(-n2cnc3cc(NS(=O)(=O)c4ccccc4)ccc32)cc1,-,-,-,-,0
CC(C)(C)NC(=S)NCc1cccnc1,0,0,0,0,0
CC1Cc2ccccc2N1C(=O)CSc1nnc2sc3ccccc3n12 (stereo not drawn),67,0,100,0,0
CCCN1C(=O)c2ccc(C(=O)NC3CCCCC3)cc2C1=O,0,0,0,0,0
CC(C)Sc1nc(N)nc(-c2cccs2)c1C#N,75,0,0,0,-
CCN(CC)S(=O)(=O)c1ccc2c3c(cccc13)C(=O)N2,0,0,89,0,0
COc1ccc(CCNC(=O)CN(C2CCCCC2)S(C)(=O)=O)cc1,0,0,0,0,0
CC(=O)Oc1ccc2c(c1)C(=O)c1ccccc1CO2,0,0,67.9,0,0
CCC(CC)C(=O)Nc1cccc(/C(C)=N/NC(=O)c2c(Br)cnn2C)c1,0,0,0,0,0
CC(=O)c1cc(F)c(N2CCN(C(=O)c3ccco3)CC2)cc1C,0,0,60,0,0
Cc1ccn2c(NC(=O)c3ccco3)c(-c3ccccc3)nc2c1,-,-,-,-,0
Cc1ccc(S(=O)(=O)Oc2ccccc2/C=N/NC(=O)c2c(Cl)cnn2C)cc1,-,-,-,-,-8.9
Cn1c(=O)n(Cc2ccccc2F)c(=O)c2c1nc1n2CCCN1CCc1ccccc1,0,0,0,0,0
Cc1cc(N)n(-c2nc(-c3cccnc3)nc3ccccc23)n1,0,0,0,0,-
Cc1cc(C)cc(N(CC(=O)NC2CC3CCC2C3)S(C)(=O)=O)c1 (stereo not drawn),0,0,0,0,0
SMILES,CYP2C9 inh,CYP2C19 activ,CYP2C19 inhib,CYP2C9 activ,Cav32 inh
COc1ccc(C(=O)c2ccccc2Cl)cc1,0,0,81,2.5,0
COc1ccc(-c2nc(Cn3c(SCc4ccc(C)cc4)nc4ccncc43)c(C)o2)cc1OC,52.9,0,53.1,0,0
CCOC(=O)C1C(=O)NC(SCC(=O)OC)=C(C#N)C1c1ccccc1OCC (stereo not drawn),0,0,67.5,0,0
CC(=O)Nc1ccc(S(=O)(=O)Nc2c(C)nn(-c3ccccc3)c2C)cc1,0,0,0,0,0
COc1cc(S(=O)(=O)Nc2ccccn2)ccc1F,0,0,0,2.1,0
Clc1ccc(OCc2nnc3n2N=C(c2ccc4c(c2)OCCO4)CS3)c(Cl)c1,97.1,0,74.5,0,0
COc1ccccc1-n1nnnc1SCc1ccccc1,0,0,75,0,0
Cc1ccc2[nH]c(=O)c(CN(CCO)C(=O)N(C)C)cc2c1,-,-,-,-,0
Nc1nnc(CSCc2ccc(F)cc2)s1,0,0,0,0,0
CCOC(=O)C1CCN(C(=O)C2CCN(S(=O)(=O)c3cc(Cl)ccc3Cl)CC2)CC1,0,0,0,2.4,0
O=C(CCc1ccccc1)Nc1cc(C(F)(F)F)ccc1Cl,0,0,62.0,3.9,0
CC(=O)N1CCC(N(C(=O)Nc2ccc(F)cc2)C2CCCC2)CC1,0,0,0,0,0
CC(=O)c1ccccc1OCCn1nnc(-c2ccc(C)cc2)n1,-,-,-,-,-5.11
CN(C)CCCn1c(SCC(=O)Nc2sc3c(c2C#N)CCCC3)nnc1-c1ccncc1,0,0,0,0,0
